This is a sample that favours compounds with a hit; in the whole collection about 2.1% have one here.
PAX8 inh HTS: lowers PAX8-driven luciferase in RMG-I cells; RMG-I TPO-luciferase reporter, SteadyGlo, 24 h; inhibition, % at 12.6 µM; 360,000 compounds, 1.2% hits; AID 652154;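 active = mean replicate inhibition at least 60% with every replicate also reaching 60%; inconclusive = only one of the two criteria is met; inactive = mean below 60% and not all replicates reaching 60%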;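 also: luciferase light reporting Pax8 driven TPO promoter activity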
HIF-2a inh: blocks HIF-2a reporter activity; 786-0 RCC cells HIF-2a reporter, luciferase luminescence, overnight; inhibition, % at 18.8 µM; 360,000 compounds, 0.72% hits; AID 624352;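 active = inhibition of the luminescence signal of 40% or more relative to plate controls, in a single-dose primary screen at 18.75 µM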
KKLEB cytotox: counter-screen for CF NF-kB inhibitors: cytotoxicity | KKLEB CF airway cells viability, ATPlite luminescence, overnight; hits give low values; cells stimulated with P. aeruginosa culture filtrate | activity change (cytotoxicity), % at 5 µM | 360,000 compounds, 0.36% hits | AID 602141;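 active = corrected activity change at or below -50% at 5 µM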
EWS-Fli block: inhibitors of EWS/Fli oncoprotein transcriptional activity; 350,000 compounds, 0.67% hits; A673 NR0B1-luciferase reporter, viability-normalised; inhibition, % at 12.6 µM;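 active = mean inhibition of at least 50% after viability correction, with every replicate also passing that limit; inconclusive = mean reaches 50% but only one of two replicates passes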;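 also: firefly luciferase signal divided by Alamar Blue viability fluorescence both relative to DMSO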
CF NFkB inh: cystic fibrosis NF-kB activation inhibition; AID 588850; KKLEB NF-kB-GFP reporter, PAF-induced, GFP fluorescence overnight; 360,000 compounds, 0.86% hits; inhibition, % at 5 µM;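 active = at least 50% inhibition at 5 µM, scaled per plate between neutral and stimulator controls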;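 also: PAF is a Pseudomonas aeruginosa culture filtrate used as stimulus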
Numbers stand for hits; 0 = inactive; ? = inconclusive; - = no result given; ! = not confirmed by another sample.

SMILES	PAX8 inh HTS	HIF-2a inh	KKLEB cytotox	EWS-Fli block	CF NFkB inh
O=C(N/N=C/c1ccncc1)c1ccccn1	0	0	0	0	0
C[C@H](CO)N1C[C@H](C)[C@H](CN(C)S(=O)(=O)c2ccc(C#N)cc2)OCc2ccccc2-c2ccccc2C1=O	-	-	-	0	-
CCN1C(=O)[C@H]2[C@@H](c3ccc(-c4ccc(F)cc4)c(OC)c3)N3CCC[C@@]3(C(=O)OC)[C@H]2C1=O	0	0	0	0	0
CN(Cc1c(C(=O)N/N=C/c2ccccc2O)nnn1-c1nonc1N)C1CCCCC1	70.0	0	0	0	0
CN(C)CCCN(C(=O)c1ccc(Cl)s1)c1nc2cc3c(cc2s1)OCO3	0	0	0	57	0
CCOC(=O)c1ccc(N2N=C(C)/C(=C/C=C/c3ccco3)C2=O)cc1	0	0	0	-	0
COc1ccc(S(=O)(=O)N(C)C[C@@H]2Oc3ccc(NC(=O)CCC(F)(F)F)cc3C(=O)N([C@H](C)CO)C[C@H]2C)cc1	0	-	-	0	-
Cc1cc(N2CCN(Cc3cn(C)nc3-c3cccc(Cl)c3)CC2)cc(C)n1	0	0	0	57.7	0
O=C(NCC[C@H]1CC[C@@H](NC(=O)C2CC2)[C@@H](CO)O1)Nc1ccc(C(F)(F)F)cc1	0	-	-	0	-
CN[C@H]1CCc2cc(OC)c(OC)c(OC)c2-c2ccc(OC)c(=O)cc21	90	0	0	57	0
C[C@@H]1CN([C@@H](C)CO)S(=O)(=O)c2ccc(-c3ccc(F)cc3)cc2O[C@@H]1CN(C)C(=O)Nc1ccc(F)cc1	-	-	-	0	-
O=C(C[C@H]1C[C@H]2c3cc(NC(=O)CC4CC4)ccc3O[C@H]2[C@@H](CO)O1)NCC(F)(F)F	0	-	-	0	-
CCCNC(=O)N[C@@H]1C=C[C@@H](CC(=O)NCCc2ccccc2)O[C@H]1CO	0	-	-	0	-
COc1cc2c(cc1OC)CN(C(=O)[C@@H]1[C@H]3C(=O)O[C@H](c4ccccc4)[C@H](c4ccccc4)N3[C@H](c3ccc(OCCO)cc3)[C@@]13C(=O)Nc1ccc(C#CC4(O)CCCCCC4)cc13)CC2	0	-	-	0	-
CCN(CC)C(=O)C1CCCN(c2ncnc3c2cnn3-c2ccc(Cl)cc2)C1 (stereo unspecified)	0	50	0	0	0
CCNC(=O)Nc1ccc2c(c1)C(=O)N(C)[C@@H]1CC[C@@H](CC(=O)N[C@H](C)c3ccccc3)O[C@@H]1CO2	0	-	-	0	-
CCCNC(=O)Nc1ccc2c(c1)OC[C@H](C)N(Cc1ccc(-c3ccccn3)cc1)C[C@H](C)[C@H](OC)CN(C)C2=O	?	-	-	0	-
COC(=O)[C@]12C[C@H](CC(=O)N3CCN(C(=O)c4ccco4)CC3)C(=O)N(Cc3ccccc3)C1=C[C@H](C(C)(C)C)O[C@@H]2C	74	-	-	0	-
COc1ccccc1C#Cc1ccc([C@@H]2[C@@H](CO)N(C(=O)C3CCCCC3)[C@H]2C#N)cc1	85.0	-	-	0	-
CN(C)c1cc[n+](CC(=O)Nc2cccc([N+](=O)[O-])c2)cc1	0	0	0	0	0
Cc1ccc(NC(=O)COC(=O)c2ccc(OC(F)F)cc2)cc1S(=O)(=O)N1CCCCC1	0	0	0	0	0
CCC1SC(C)C/C(=N/NC(N)=O)C1C (stereo unspecified)	0	0	0	0	0
COc1ccc(N(C(=O)Cc2cccs2)C(C(=O)NC2CCCC2)c2ccncc2)cc1OC (stereo unspecified)	0	0	0	0	0
CCC(=O)c1cc2c(C)cc(=O)oc2c(C)c1OC(C)=O	0	0	0	-	0
Cc1ccc(S(=O)(=O)Nc2ccc3c(c2)C(=O)N([C@H](C)CO)C[C@@H](C)[C@H](CN(C)S(=O)(=O)c2ccccc2)OCCCC[C@H](C)O3)cc1	79.7	-	-	0	-
SMILES	PAX8 inh HTS	HIF-2a inh	KKLEB cytotox	EWS-Fli block	CF NFkB inh
O=C(c1cc(Cl)ccc1[N+](=O)[O-])n1cnc2ccccc21	0	0	0	58.5	0
COc1cccc(N2CCN(C(=O)c3ccc(CS(=O)c4ccc(Cl)cc4)o3)CC2)c1 (stereo unspecified)	0	0	0	56.1	0
COc1cccc(S(=O)(=O)Nc2ccc3c(c2)[C@@H]2C[C@@H](CC(=O)NCc4ccc(Cl)cc4)O[C@@H](CO)[C@@H]2O3)c1	75!	0	0	55	0
C[C@@H]1CN([C@H](C)CO)C(=O)Cc2cc(NC(=O)CCCCCC(=O)Nc3ccccc3N)ccc2O[C@@H]1CN(C)Cc1ccc(C(F)(F)F)cc1	69	-	-	0	-
O=C(CCCc1ccccc1)NCCc1ccccc1	0	0	0	0	0
CN(C)S(=O)(=O)c1cccc(N=C2NN=C(c3ccccc3)CS2)c1	72.8	-	-	0	-
O=C(N(c1ccccc1)c1ccccc1)N(c1ccccc1)c1ccccc1	0	0	0	0	0
CC(=C\c1ccccc1)/C=C1/SC(=S)N(CCCC(=O)O)C1=O	0	91	0	0	0
COCC(=O)N(C)C[C@H]1Oc2cc(C#CCC3CCCC3)ccc2S(=O)(=O)N([C@@H](C)CO)C[C@@H]1C	73	-	-	0	-
CN(C)c1cc[n+](CC(=O)c2ccc(-c3ccccc3)cc2)cc1	98	0	0	0	0
C[C@@H]1CCCCO[C@@H](CN(C)Cc2ccc(C(F)(F)F)cc2)[C@H](C)CN([C@@H](C)CO)C(=O)c2cc(NS(=O)(=O)c3ccccc3)ccc2O1	111	-	-	66	-
CCN1CCN(Cc2ccc(NC(=O)c3cc(NC(=O)c4cncc(-c5cccs5)c4)cc(OC)c3)cc2C(F)(F)F)CC1	0	0	0	64.4	0
O=C1c2ccccc2C(=O)N1CC(O)CNc1ccc(Br)cc1 (stereo unspecified)	82	0	0	0	0
O=c1ccc(N=Nc2ccccc2)ccc1O	0	0	0	0	0
COc1ccc2c3c(n(C)c2c1)[C@H](CO)N(Cc1ccccc1F)CC31CN(C(=O)C2CC2)C1	0	-	-	0	-
CN1c2ccc(-c3ccccc3)cc2[C@H]2[C@H](CCN2C(=O)NC2CCCCC2)[C@@H]1CO	89.3	-	-	0	-
CS(=O)(=O)Nc1ccc2c(c1)[C@H]1C[C@H](CC(=O)NCC3CC3)O[C@H](CO)[C@H]1O2	0	-	-	0	-
C[C@H](CO)N1C[C@H](C)[C@@H](CN(C)Cc2ccc(C(F)(F)F)cc2)OCCCC[C@H](C)Oc2ccc(NC(=O)Nc3ccc(F)cc3)cc2C1=O	88	-	-	0	-
COC(=O)c1cc(C(=O)N2CCN(c3ccccc3OC)CC2)cc([N+](=O)[O-])c1	0	0	0	55	0
C[C@@H](NC(=O)[C@@H]1[C@@H](CO)[C@@H]2Cn3c(cccc3=O)[C@H]1N2Cc1ccncc1)c1ccccc1	0	-	-	0	-
CC(C)CC#Cc1ccc2c(c1)O[C@H](CN(C)C(=O)c1ccccn1)[C@H](C)CN([C@@H](C)CO)S2(=O)=O	-	-	-	0	-
C[C@@H]1CN([C@@H](C)CO)C(=O)c2cccc(NC(=O)Nc3ccccc3)c2O[C@@H]1CN(C)Cc1ccc(C(=O)Nc2ccccc2N)cc1	68	-	-	0	-
Cc1ccccc1CS(=O)(=O)c1nnc([C@H](Cc2ccccc2)NC(=O)OC(C)(C)C)o1	-	0	0	0	71.5
C[C@@H]1CN([C@@H](C)CO)C(=O)Cc2cc(NC(=O)Nc3ccc(C(F)(F)F)cc3)ccc2O[C@H]1CN(C)CC1CCCCC1	0	-	-	59	-

Compound activity as filed in PubChem BioAssay.
